# The panel holds about 83,000 compounds, 20% with a hit somewhere; the sample as a whole holds those more often.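 In brief: 96-well plates, 48 h treatment, single concentration, percent growth endpoint.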 Values without a mark were called inactive. Calls of active or inactive are those of the source. The calls were made as follows: active = growth percent below 10; inactive = the rest.
# Test system: HL-60(TB) leukemia
# Assay: NCI-60 one-dose screen, 48 h (100 = growth as untreated, 0 = no growth, -100 = all killed)
# Conditions: 10 µM unless noted
row,SMILES,growth
1,O=C(Nc1ccncc1)C(=O)c1cn(S(=O)(=O)c2ccc(Oc3ccccc3)cc2)c2ccccc12,70.5%
2,COc1ccc2c(c1)c(-c1nc(-c3cn(C)c4ncccc34)cs1)cn2CCO,82.4%
3,O=C(Nc1ccc(Cl)c(Cl)c1)OCc1ccco1,32.1%
4,COc1cccc(NC(=O)c2sc3nc4c(cc3c2N)CCCC4)c1,5.68% (active)
5,C#CCNC(=O)CC[C@@H](C)[C@H]1CC[C@H]2[C@@H]3CC[C@@H]4CC(=O)CC[C@]4(C)[C@H]3CC[C@]12C,-30% [100 µM] (active)
6,Cc1ccc(/C=C(\C#N)n2nc3cccc(F)c3n2)cc1,86.6%
7,Cc1ccc(S(=O)(=O)N2CCC(=O)c3ccccc32)cc1,60.3%
8,COc1cccc(-c2nn(-c3ccccc3)cc2-c2ccnc(NCCCO)c2)c1,-7.94% (active)
9,COc1ccc2nc(-c3ccc(-c4noc(-c5cc(OC)c(OC)c(OC)c5)n4)cc3)[nH]c2c1,74.4%
10,CCN(CC)CC(C)Nc1ccc([N+](=O)[O-])c2sc3ccccc3c(=O)c12 (stereo not given),-26.2% (active)
11,CCOC(=O)CNC(=O)C1(NC(=O)CNC(=O)OCc2ccccc2)CCCC1,87.5%
12,COc1cc(OC)cc(C2C3=C(COC3=O)Nc3cc(OC)ccc32)c1 (stereo not given),1.71% (active)
13,Clc1ccc2c(NCCCN3CCN(c4nc(-n5ccnc5)nc5ccccc45)CC3)ccnc2c1,52.7%
14,CCOc1ccc(S(=O)(=O)Nc2ccc3c(c2)N(S(=O)(=O)CC)CCC3)cc1,77.1%
15,COC(=O)Nc1nc2ccc(C3(c4ccc(F)cc4)OCCO3)cc2[nH]1,-25.1% (active)
16,NS(=O)(=O)c1ccc(-n2nc(-c3ccc(Cl)cc3)ccc2=O)cc1,83.7%
17,CC(=O)OC1Oc2cc(C)c(C)cc2-c2oc(=O)c(-c3ccccc3)cc21 (stereo not given),-39.1% (active)
18,O=C(Nc1ccc(OCc2nnc(-c3ccc(Cl)cc3)o2)c(F)c1)Nc1ccc(Cl)c(Cl)c1,95.5%
19,Cn1nc(C(F)(F)F)c(-c2cc(C(F)(F)F)cc(C(F)(F)F)c2)c1-c1ccc(OCc2ccc(Cl)cc2)cc1O,-39.9% (active)
20,CCOP(=O)(OCC)/C(=C\N1C(=O)CC(=O)NC1=S)C(=O)OC,103%

row,SMILES,growth
1,N#CC1=C(N)Oc2c(sc3c(F)cccc23)C1c1ccc(Cl)cc1 (stereo not given),-6.14% (active)
2,CNC(=O)c1cc(Oc2ccc3c(c2)sc2nc(-c4ccc(NC(=O)Nc5ccc(Cl)c(C(F)(F)F)c5)cc4)cn23)ccn1,32.2%
3,COc1ccc(-n2ncc3c2ccc2cc(S(=O)(=O)c4ccccc4)c(=O)n(C)c23)cc1,110%
4,CCOC(=O)Nc1nccs1,100%
5,CCNC(=S)N(Cc1ccccc1)Cc1ccccc1,96.2%
6,COc1cc(/C(C)=C(\c2ccc(Cl)cc2)c2ccc(OCCN(C)C)cc2)ccc1F,54.4%
7,COC(=O)Nc1nc2ccc(C(=O)C3CC3)cc2[nH]1,-56.2% (active)
8,COc1ccc2c(c1)N(CCO)C1=C(C(=O)OC1)C2c1cccc(F)c1 (stereo not given),-22.7% (active)
9,O=C(N/N=C/c1ccc([N+](=O)[O-])o1)c1ccc(O)cc1,19.8%
10,FCOC(C(F)(F)F)C(F)(F)F,96.1%
11,N#Cc1c(-c2ccc(Cl)cc2)nc(NN=Cc2cccc(Cl)c2)nc1N1CCOCC1,71.5%
12,CC(C)c1ccc(Cn2ccc3c4c(N)nc(NC5CC5)nc4ccc32)cc1,-68.8% (active)
13,CC(/C=C/c1ccccc1)=N/NC(=O)c1ccncc1,92.2%
14,Oc1cc(O)c2c(=S)cc(-c3ccc(Cl)cc3)oc2c1,37.6%
15,Nc1nc2ccccc2c2c(=O)c3cc(F)ccc3sc12,99.4%
16,COc1ccc(-c2onc(N)c2-c2cc(OC)c3c(c2)OCO3)cc1,-31.4% (active)
17,OCCNc1nc(Nc2ccc(Cl)c(Cl)c2)nc2ccccc12,44.4%
18,Cc1cc2nc(C(Cl)Cl)nc(-c3ccccc3)n2n1,-14.1% (active)
19,Cn1nc(C(F)(F)F)cc1-c1c[nH]c(OCc2ccc(Cl)cc2)c(-c2ccc(Cl)c(C(F)(F)F)c2)c1=O,-28% (active)
20,Cn1cnc([N+](=O)[O-])c1S(=O)(=O)Oc1ccc(Cl)cc1,-35.2% (active)
